The entries come from a sample that favours hits as a whole.
GAA inhib – qHTS Assay for Inhibitors of Human alpha-Glucosidase as a Potential Chaperone Treatment of Pompe Disease; purified human GAA, 4-MU-alpha-glucoside fluorescence; Potency, µM (highest dose often 76.9 µM), actives largely listed as inhibitors; 200,000 compounds, 0.005% hits; AID 1466, 2008
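Human alpha-glucosidase, 4 nM, pre-mixed with test compounds before 400 uM 4-methylumbelliferyl substrate; 20 min room temperature at pH 5.0. Fluorescence read after pH 10 stop; AC50 values from Hill-equation fits.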
GAA glycogen – qHTS Assay for Inhibitors and Activators of Human alpha-Glucosidase Cleavage of Glycogen | Lysosomal alpha-glucosidase (Homo sapiens), P10253 | recombinant GAA, glycogen substrate, Amplex Red glucose oxidase fluorescence | Potency, µM (titrated, usually from 76.4 µM), actives largely listed as inhibitors | 300,000 compounds, 0.38% hits | AID 2100, 2009;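 also: the screen sought inhibitors and activators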
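Recombinant human alpha-glucosidase (4 nM final) hydrolysed bovine liver glycogen (30 ug) for 40 min at 37 C in pH 5.0 citrate/phosphate with 0.01% Tween-20. Released glucose detected by glucose oxidase/Amplex Red, Ex 573/Em 610 nm. Compounds up to 77 uM; AC50 from Hill fits.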
aGal spleen mod – qHTS Assay for Inhibitors and Activators of Human alpha-Galactosidase From Spleen Homogenate. Alpha-galactosidase A (Homo sapiens), P06280. human spleen homogenate, 4MU-alpha-Gal fluorescence, 40 min. Potency, µM (highest dose often 80 µM), most hits filed as inhibitors. 240,000 compounds, 0.008% hits
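Fluorogenic readout (Ex 365/Em 440 nm) of 4-methylumbelliferone released from 1 mM 4-MU-alpha-galactoside by spleen homogenate, 40 min at 37C, pH 5.0. Data normalized to no-enzyme and enzyme controls; Hill-equation AC50 from compound titrations.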
GLA inh pH 4.5 – qHTS Assay for Inhibitors of Human alpha-Galactosidase at pH 4.5; Alpha-galactosidase A (Homo sapiens), P06280; activity change, negative = inhibition, % at 105 µM; 230,000 tested, under 10 active; purified enzyme, 4-MU-alpha-Gal fluorescence, pH 4.5
Target sequence (P06280 whole entry, looked up): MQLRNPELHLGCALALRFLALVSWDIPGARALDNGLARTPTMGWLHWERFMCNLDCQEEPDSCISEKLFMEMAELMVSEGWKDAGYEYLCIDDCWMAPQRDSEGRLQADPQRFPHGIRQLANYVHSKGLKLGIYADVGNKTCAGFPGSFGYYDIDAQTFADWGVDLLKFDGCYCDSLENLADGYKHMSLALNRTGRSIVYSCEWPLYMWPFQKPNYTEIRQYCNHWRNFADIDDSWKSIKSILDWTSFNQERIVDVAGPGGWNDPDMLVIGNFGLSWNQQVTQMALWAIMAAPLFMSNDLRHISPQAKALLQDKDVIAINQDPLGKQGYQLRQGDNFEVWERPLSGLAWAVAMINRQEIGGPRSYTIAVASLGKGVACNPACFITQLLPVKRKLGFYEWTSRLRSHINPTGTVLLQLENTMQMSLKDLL
GAA spleen mod – qHTS Assay for Inhibitors and Activators of Human alpha-Glucosidase From Spleen Homogenate | human spleen homogenate, 4-MU-alpha-glucoside fluorescence | 240,000 compounds, 0.006% hits | Potency, µM (titrated, usually from 79.9 µM), actives largely listed as inhibitors
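AC50 values come from Hill-equation fits of concentration-response data, normalized to no-enzyme and full-activity controls. Enzyme source: 1 ug human spleen homogenate; 1 mM fluorogenic 4-MU glucoside, pH 5.0 citrate buffer, 37 C, 40 min.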
Large screens that a line does not name were inactive. Calls follow the shape of the dose curve; as a rule, active = well fitted curve in the direction sought with a large enough effect; inconclusive = small, poorly fitted or top-dose-only effect, or another doubt; inactive = no such curve, though single readings can be large; an effect the other way counts as inactive or inconclusive.

O=C(NN=C1C2CC3CC(C2)CC1C3)c1ccncc1	GAA glycogen inconclusive
O=C(O)C1OC(Oc2c(-c3ccc(O)c(O)c3)oc3cc(O)cc(O)c3c2=O)C(O)C(O)C1O (centres undefined)	GAA glycogen 4µM
CC(=O)c1ccc(N2CCN(c3ccc(C(N)=O)cc3[N+](=O)[O-])CC2)cc1	none
C(=N\N1CCN(C2c3ccccc3-c3ccccc32)CC1)/c1ccncc1	none
COc1ccc2c(c1)-c1c(sn(-c3ccc(OC)c(OC)c3)c1=S)C(C)(C)N2	GAA glycogen 22µM
Cc1ccc(C)c(NC(=O)C2CCCN(S(=O)(=O)c3ccc4[nH]c(=O)ccc4c3)C2)c1 (centres undefined)	GAA glycogen 31.6µM (no result: GAA inhib, aGal spleen mod, GLA inh pH 4.5, GAA spleen mod)
COc1cc(/C=N/Nc2ccccn2)cc(OC)c1O	GAA glycogen 17.8µM
COc1ccc(-n2sc3c(c2=S)-c2cc(OC)ccc2NC3(C)C)cc1	GAA glycogen inconclusive
CC(=O)c1ccc(NC(=O)COc2ccccc2-c2nc(C)no2)cc1	GAA glycogen 7.08µM (no result: GAA inhib, aGal spleen mod, GLA inh pH 4.5, GAA spleen mod)
COc1cc(/C=N/Nc2ccccc2C(F)(F)F)ccc1O	GAA glycogen 35.5µM, GAA spleen mod inconclusive
OCc1ccc(-c2ccc(-c3ccc(CO)s3)o2)s1	aGal spleen mod inconclusive, GLA inh pH 4.5 inconclusive (no result: GAA inhib, GAA glycogen)
COc1ccc(/C=C/c2cc(C(F)(F)F)[nH]c(=O)n2)cc1OC	GAA inhib inconclusive
Cc1ccc(NC2=CC(=O)c3sc(C)nc3C2=O)cc1	none (no result: GAA inhib, GAA glycogen, GLA inh pH 4.5)
O=C1c2ccccc2CCC1CNCCc1ccc(O)cc1 (centres undefined)	none (no result: GAA inhib, GAA glycogen, GLA inh pH 4.5)
COc1cc(-c2nnc(SCc3cc(=O)oc4cc(O)c(O)cc34)o2)cc(OC)c1OC	GAA glycogen 15.8µM
O=S(=O)(Cc1ccccc1)c1nnnn1C1CCCCC1	none (no result: GAA inhib, GAA glycogen)
CSCC[C@H](NC(=O)[C@H](CO)NC(=O)[C@H](Cc1ccc(O)cc1)NC(=O)[C@@H](N)CO)C(=O)N[C@@H](CCC(=O)O)C(=O)N[C@@H](Cc1cnc[nH]1)C(=O)N[C@@H](Cc1ccccc1)C(=O)N[C@@H](CCCNC(=N)N)C(=O)N[C@@H](Cc1c[nH]c2ccccc12)C(=O)NCC(=O)N[C@@H](CCCCN)C(=O)N1CCC[C@H]1C(=O)N[C@H](C(=O)NCC(=O)N[C@@H](CCCCN)C(=O)N[C@@H](CCCCN)C(=O)N[C@@H](CCCNC(=N)N)C(=O)N[C@@H](CCCNC(=N)N)C(=O)N1CCC[C@H]1C(=O)N[C@H](C(=O)N[C@@H](CCCCN)C(=O)N[C@H](C(=O)N[C@@H](Cc1ccc(O)cc1)C(=O)N1CCC[C@H]1C(=O)O)C(C)C)C(C)C)C(C)C	none (no result: GAA inhib, GAA glycogen, GLA inh pH 4.5)
COc1ccc(OC)c(/C=N/Nc2nncn2/N=C/c2cc(OC)ccc2OC)c1	none
O=C1c2ccccc2C(=O)N1CCc1c[nH]c2ccc(O)cc12	GAA inhib inconclusive, GAA glycogen 3.14µM
